Screens deposited in PubChem BioAssay by several laboratories.
BCLXL inh: blocks human Bcl-xL binding to Bim BH3 peptide; Q07817; GST-Bcl-xL / FITC-Bim BH3 peptide fluorescence polarization; inhibition, % at 10.9 µM; actives 0.7% (n = 320,000);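 active means inhibition above the mean of all tested compounds plus 3 SD, cutoff set per campaign, cut at about 30% in these data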;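 further: 0% = DMSO wells and 100% = unlabeled Bim-BH3 peptide competitor; inhibitors lower millipolarization by displacing the labeled peptide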
Target sequence (Q07817 whole entry, looked up): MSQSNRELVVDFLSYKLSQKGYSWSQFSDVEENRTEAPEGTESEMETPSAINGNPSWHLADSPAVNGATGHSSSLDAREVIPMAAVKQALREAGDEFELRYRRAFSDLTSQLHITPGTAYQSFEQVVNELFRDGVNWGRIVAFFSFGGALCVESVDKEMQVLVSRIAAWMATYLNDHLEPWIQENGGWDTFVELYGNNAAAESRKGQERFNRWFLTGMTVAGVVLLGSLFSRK
MCL1 BIM primary: MCL1-BIM-BH3 interaction inhibition (human) | Q07820 | inhibition, % at 10.9 µM | AID 2057 | GST-MCL1 / FITC-Bim-BH3 fluorescence polarization | actives 0.68% (n = 320,000);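 active means inhibition above the mean inhibition of all tested compounds plus 3 SD, set per campaign, cut at about 40% in these data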;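 further: 0% = DMSO wells and 100% = unlabeled Bim-BH3 peptide control; higher means more loss of mP so more displacement of Bim peptide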
E coli Lon inh: inhibitors of E. coli Lon protease; purified E. coli Lon protease, fluorescence polarization; actives 0.42% (n = 360,000); inhibition, % at 7.94 µM; P0A9M0; in the data active means inhibition above about 13%, passing the limit was not always enough;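 further: 0% = enzyme with probe and DMSO and 100% = no enzyme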
GLD-1 RNA inh: GLD-1-TGE RNA interaction inhibition (C. elegans). actives 0.44% (n = 320,000). AID 2280. purified GLD-1 + fluorescein TGE RNA, fluorescence polarization. inhibition, % at 5.96 µM. Q17339;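 active means percent inhibition above a per-plate cutoff, the plate mean of test compounds plus 3 SD, cut at about 30% in these data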;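 further: 0% = DMSO wells with GLD-1 and probe and 100% = wells lacking GLD-1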
EBV gp42 inh: inhibitors of Epstein-Barr virus glycoprotein 42; actives 0.42% (n = 220,000); Fluorescence polarization binding assay, mP read-out; AID 1085; Q1HVG2; inhibition, % (tested at 21.74 µM); in the data active means inhibition above about 50%
MEX-5 binding: C. elegans MEX-5 TCR-2 RNA binding activity. activity score (negative = inhibition of binding), % at 10 µM. Q9XUB2. AID 1832. actives 0.38% (n = 300,000). MEX-5/FITC-TCR2 RNA binding, fluorescence polarization; stronger effect = lower value;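 active means inhibition past about -25% in most replicates, and total fluorescence under double the plate's negative control median, limit read from the data; inconclusive means replicates evenly split on the limit, or fluorescence at least double controls; inactive means too little inhibition in most replicates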;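 further: 0% = DMSO and -100% = 5 µM competing unlabeled TCR2 RNA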
Target sequence (Q9XUB2 whole entry, looked up): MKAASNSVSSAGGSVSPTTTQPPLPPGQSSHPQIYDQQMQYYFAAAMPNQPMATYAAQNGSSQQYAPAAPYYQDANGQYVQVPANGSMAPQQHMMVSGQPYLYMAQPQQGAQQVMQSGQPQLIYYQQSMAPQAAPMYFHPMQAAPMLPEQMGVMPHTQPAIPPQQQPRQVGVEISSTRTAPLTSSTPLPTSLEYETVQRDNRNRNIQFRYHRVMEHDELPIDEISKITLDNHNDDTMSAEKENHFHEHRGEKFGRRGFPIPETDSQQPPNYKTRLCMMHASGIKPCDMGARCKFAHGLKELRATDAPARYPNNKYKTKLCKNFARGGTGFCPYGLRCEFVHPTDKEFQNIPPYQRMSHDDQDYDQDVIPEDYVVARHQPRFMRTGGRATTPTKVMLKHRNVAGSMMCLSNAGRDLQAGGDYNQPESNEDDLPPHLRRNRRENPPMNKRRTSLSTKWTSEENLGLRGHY
BCLXL inh confirm: Bcl-xL (human) inhibition, MCL1 counter-screen confirmation | GST-Bcl-xL / FITC-Bim BH3 peptide FP binding | shares compounds with MCL1 BIM primary | actives 54% (n = 1,700) | inhibition, % at 10.9 µM;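 active means inhibition above a cutoff equal to the mean inhibition of all tested compounds plus 3 SD, cut at about 30% in these data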;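 further: 0% = DMSO wells and 100% = unlabeled Bim BH3 control peptide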
MCL1 BIM confirm: confirmation of human MCL1 and BIM-BH3 interaction inhibitors. shares compounds with MCL1 BIM primary. GST-MCL1 / FITC-Bim-BH3 fluorescence polarization. inhibition, % at 10.9 µM. actives 61% (n = 1,700). AID 2168;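 active means inhibition above the average of all tested compounds plus 3 SD, cut at about 40% in these data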;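 further: 0% = DMSO wells and 100% = unlabeled Bim-BH3 control peptide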
Starred values were filed as active, the others as inactive; u = inconclusive; x = not tested or not shown; + = active, no number. Only some compounds are listed: those with a hit (about 1.4% of all), similar ones and a draw of the others.

SMILES | BCLXL inh | MCL1 BIM primary | E coli Lon inh | GLD-1 RNA inh | EBV gp42 inh | MEX-5 binding | BCLXL inh confirm | MCL1 BIM confirm
CCn1cnc2cc(NCc3ccc(Br)cc3)ccc21 | 9 | 16 | x | -1 | x | 0 | x | x
CC(C)OC(=O)CC(=O)c1sc2nc3c(cc2c1N)CN(C)CC3 | 84* | 98* | x | 53* | 69* | -31* | 60* | 72*
COc1ccc(NC(=O)/C=C/c2ccco2)cn1 | 12 | 16 | -2 | 10 | 8 | -4 | x | x
CC(C)OCCCn1c(=NC(=O)c2cccs2)c(C#N)cc2c(=O)n3ccccc3nc21 | 106* | 114* | 2 | 58* | 33 | u | 23 | 28
COc1ccc(-c2c(C(F)(F)F)nn(C)c2NC(=O)CSCC(=O)O)cc1 | 1 | 1 | 0 | -1 | -7 | 0 | x | x
N#CC(C#N)=Cc1c[nH]c(=O)c(C#N)c1Nc1ccccc1 | 56* | 55* | 2 | 26 | x | -17 | 46* | 56*
CCC(=O)Nc1nc2n(n1)C(c1ccc(OC)cc1)C=C(c1ccccc1)N2 (stereo not given) | 60* | 60* | x | 51* | 60* | -2 | 75* | 92*
O=C(O)C(c1ccccc1)N1C(=O)/C(=C\c2ccc(O)c(O)c2)SC1=S (stereo not given) | 17 | 70* | -35 | -72 | x | -15 | 63* | 88*
COc1ccc2c(CN3CCCCCCC3)cc(=O)oc2c1 | x | x | -2 | x | x | x | x | x
O=C(NCc1ccncc1)c1c(F)c(F)c(F)c(F)c1F | -3 | 1 | -6 | -9 | -14 | 3 | x | x
COc1ccc(CCn2c(=N)c(C(=O)NCc3ccco3)cc3c(=O)n4ccccc4nc32)cc1OC | x | x | -6 | x | x | x | x | x
COc1ccccc1NC(=O)N1CCc2[nH]c3ccc(F)cc3c2C1 | 52* | 50* | 4 | 51* | 8 | -2 | 14 | 20
O=S(=O)(c1c(Cl)cc(Br)cc1Cl)N1CCN(C(=S)NC2CC2)CC1 | x | x | 2 | 3 | x | x | x | x
Cc1cc(Br)cn2c(Cc3ccsc3)c(-c3cccc(Cl)c3)nc12 | x | x | -5 | x | x | x | x | x
C=CC[C@H](CC(=O)N(CCO)Cc1ccccc1)C(=O)N[C@@H](C)COC(=O)[C@H](CC=C)CC(=O)OC(C)(C)C | x | x | 1 | 3 | x | x | x | x
CCOC(=O)N/N=C\c1ccc([N+](=O)[O-])o1 | 8 | 64* | -3 | 0 | -2 | 1 | 1 | 2
O=C(Nc1nc(-c2ccco2)c(-c2ccco2)s1)c1c(F)cccc1Cl | 6 | 15 | -30 | 12 | x | x | x | x
O=C(Nc1cccc(F)c1)C1CCCN(c2cnccn2)C1 (stereo not given) | 3 | 6 | -1 | 5 | x | 1 | x | x
COc1cccc(/C=N/NC(=O)c2cc3cc([N+](=O)[O-])ccc3s2)c1O | 10 | 45* | 7 | 8 | -11 | -1 | 20 | 90*
Cc1ccc(C2Nc3cccc4cccc(c34)N2)s1 | 51* | 61* | -1 | 22 | -3 | -2 | 16 | 8
COC(=O)COc1ccc(C2Nc3c(Cl)ccc(C(=O)O)c3C3C=CCC32)cc1 (stereo not given) | 43* | 53* | 3 | 16 | -9 | -24 | 34* | 32
Oc1[nH]c2ccc(Br)cc2c1N=Nc1ccc(F)cc1 | 183* | + | 3 | 107* | x | u | 143* | 198*
Cc1ccnc(Nc2nc(-c3ccc(O)c(O)c3)cs2)c1 | 29 | 42* | 11 | 15 | x | -1 | 36* | 42*
CCOC(=O)N1CCN(Cc2nc(N)nc(Nc3ccc(C)cc3C)n2)CC1 | 1 | 5 | 0 | 4 | 12 | x | x | x
N#CC1=C(N)n2c(s/c(=C\c3ccco3)c2=O)=C(C#N)C1c1ccco1 (stereo not given) | 44* | 55* | -18 | 7 | -3 | -12 | 104* | 150*
SMILES | BCLXL inh | MCL1 BIM primary | E coli Lon inh | GLD-1 RNA inh | EBV gp42 inh | MEX-5 binding | BCLXL inh confirm | MCL1 BIM confirm
CCOC(=O)c1cnc(-n2[nH]c(C)cc2=O)[nH]c1=O | 1 | 74* | -2 | -4 | 9 | 0 | 5 | 81*
Cc1ccc2[nH]c3c(c2c1)CN(C(=O)CN1CC(C)OC(C)C1)CC3 (stereo not given) | 61* | 62* | -53 | -1 | 35 | x | 51* | 60*
Cc1c(N)cc2c(c1N)C(C)(C)CC2(C)C | x | x | -2 | x | x | x | x | x
CCn1c(-c2c(Cl)c(C)nn2C)n[nH]c1=S | -16 | -9 | -6 | 5 | -17 | 1 | x | x
N#C/C(=C\c1ccco1)c1nc2ccccc2s1 | 79* | 75* | -54 | 55* | 1 | -10 | 15 | 16
NNC(=O)c1cc2ccccc2cc1NS(=O)(=O)c1ccccc1 | -5 | -4 | -10 | 5 | x | -1 | x | x
N#CC1=C(N)C(C#N)(C#N)C(c2cccnc2)C2CC(c3ccccc3)CC=C12 (stereo not given) | 110* | 135* | 18* | 103* | 23 | 3 | 11 | 14
O=C(O)c1cc(-c2ccc(/C=C3/SC(=S)N(Cc4ccccc4)C3=O)o2)ccc1Cl | x | x | -116 | x | -105 | x | x | x
O=C(c1cc(-c2ccc(Cl)c(Cl)c2)on1)N1CCCCCC1 | 3 | -2 | -4 | 2 | x | -2 | x | x
O=C(Cc1cccs1)Nc1nnc(Cc2ccccc2)s1 | 4 | 54* | -34 | -10 | 28 | 2 | 8 | 44*
CCN(CC)S(=O)(=O)c1ccc(OC)c(NC(=O)Cc2cccs2)c1 | 7 | 40* | 1 | -1 | 42 | -2 | 22 | 51*
N=C1/C(=C\c2ccc(SCc3ccco3)o2)C(=O)N=C2SC=NN12 | 51* | 63* | -75 | 21 | -4 | -34* | 50* | 68*
CC1(OC(=O)C2CCCC2)C(=O)C=C2C=C(c3ccsc3)N(CCc3ccccn3)C=C2C1=O (stereo not given) | 48* | 56* | 19* | 37* | 9 | -7 | 13 | 18
CN(Cc1ccc(OC(F)F)cc1)C(=O)c1cccc(S(=O)(=O)N2CCN(Cc3ccccc3)CC2)c1 | x | x | 2 | x | x | x | x | x
